Test results taken from PubChem BioAssay AID504652 (National Center for Advancing Translational Sciences (NCATS), 2011).
“And” between values parts separate entries of the source, which are not always exact repeats. Identical values can stand only once. The whole screen tested about 360,000 compounds, of which about 11,000 (3.1%) were called active. The entries come from a sample that favours actives as a whole. Values without a mark were called inactive. Rule as the data show it: active = activity change below about -30%; inactive = the rest.

biological target: D(1A) dopamine receptor (Homo sapiens) (UniProt P21728); experiment: Antagonist of Human D 1 Dopamine Receptor: qHTS; settings: HEK293 TREx D1 cells, calcium flux, dopamine EC80; at 10 µM; active compounds read low
Outline: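 Allosteric or orthosteric antagonism assessed as attenuation of the calcium response to EC80 dopamine, added 180 s after compound, in induced HEK293 Trex D1 cells loaded with no-wash calcium dye.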
% is scaled to controls: 0 for no effect and ±100 for the full control effect.

Sequence of D(1A) dopamine receptor (Homo sapiens) (P21728 whole entry, looked up): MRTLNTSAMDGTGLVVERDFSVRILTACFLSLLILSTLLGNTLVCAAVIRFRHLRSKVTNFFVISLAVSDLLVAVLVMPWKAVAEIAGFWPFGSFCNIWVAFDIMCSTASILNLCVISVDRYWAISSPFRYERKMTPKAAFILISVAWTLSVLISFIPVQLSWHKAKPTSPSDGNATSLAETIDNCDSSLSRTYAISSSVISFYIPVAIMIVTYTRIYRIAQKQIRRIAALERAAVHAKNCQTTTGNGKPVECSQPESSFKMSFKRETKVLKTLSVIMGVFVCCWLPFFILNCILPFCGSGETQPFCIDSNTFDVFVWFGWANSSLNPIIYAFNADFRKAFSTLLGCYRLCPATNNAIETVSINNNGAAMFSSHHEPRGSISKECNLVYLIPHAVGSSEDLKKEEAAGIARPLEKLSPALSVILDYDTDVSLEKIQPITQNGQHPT

SMILES	activity change, negative = inhibition
CCOC(=O)c1c(S(=O)(=O)NCC(=O)Nc2ccc(Cl)c(C(F)(F)F)c2)c(C)n(C)c1C	-17.1%
CCSc1ccccc1C(=O)Nc1ccc2c(c1)OCO2	10%
COc1ccc(NC(=O)CSc2nnc(-c3cccs3)n2Cc2ccco2)cc1OC	8.42%
CCOC(=O)Cn1c(=O)n(C2CCCCC2)c2nc(-c3cccc(OC)c3)nc(C(N)=O)c21	8.07%
Cc1cccc(CC(=O)N2CC(=O)Nc3ccc(F)cc3C2c2ccccc2)c1 (stereo unspecified)	-5.67%
COc1ccc(C(F)(F)F)cc1NC(=O)c1sc2nc(-c3cccs3)ccc2c1N	-1.54%
CC(C)n1ncc2c(C(=O)NCc3ccccc3CN(C)C)cc(C3CC3)nc21	-37.6% (active)
Cc1nn(C)c(Oc2ccccc2)c1CCNS(=O)(=O)c1ccc(F)cc1	-5.72%
CCNC(=O)CC1C(=O)N(c2ccc(F)cc2)C(=O)N1Cc1ccc(C)cc1 (stereo unspecified)	-4.84%
CC(C)NC(=O)/C(C#N)=C\c1ccc(N(C)C)c(Br)c1	-4.83%
COc1ccc(Cl)cc1C(=O)OCC(=O)NCc1cccs1	-19.7%
O=C(Cc1csc(Nc2nc(=S)[nH]c3ccccc23)n1)NCCCN1CCN(c2cccc(Cl)c2)CC1	-56.6% (active)
Cc1cc(C)cc(NS(=O)(=O)c2ccc(-c3cc(C)no3)s2)c1	-9.8%
COc1ccc(C)cc1S(=O)(=O)Nc1cc2c3c(c1)CCC(=O)N3CCC2	-35% (active)
COc1cccc(NC(=S)N(CCc2c(C)[nH]c3ccccc23)Cc2ccco2)c1	-45.7% (active)
CC(=O)Nc1ccc(OC(=O)COc2ccc(Br)cc2)cc1	-21.3%
Cc1ccccc1CSCCNC(=O)C1CCN(S(=O)(=O)Cc2ccccc2)CC1	-13.9%
COc1ccc(N(CC(=O)NC2CCCCC2)S(=O)(=O)c2c(C)[nH]c(=O)[nH]c2=O)cc1	-34% (active)
Cc1ccc(C)c2sc(NC(=O)c3ccc(S(=O)(=O)N4CCCC4)cc3)nc12	5.67%
Cc1c(Cl)cccc1NC(=O)Cn1cc(C(=O)c2cccs2)c2ccccc21	-23.5%
COc1cccc(CNS(=O)(=O)c2ccc3c(c2)CC(C)N3C(=O)C2CCC2)c1 (stereo unspecified)	-10.7% and -1%
COc1ccc(NC(=O)C(c2ccccc2)N2Cc3ccccc3C2=O)cc1 (stereo unspecified)	-6.94%

SMILES	activity change, negative = inhibition
CCN(CC(=O)NCc1cccs1)C(=O)c1ccc(OC)c(S(=O)(=O)N2CCOCC2)c1	2.75%
CCn1c(=O)cc(OCC(=O)NCCCN2CCN(c3cccc(Cl)c3)CC2)c2ccccc21	-46.8% (active)
CCC(=O)Nc1c(S(=O)(=O)c2ccccc2)c2nc3ccccc3nc2n1Cc1ccccc1	-7.1%
CN(C(=O)c1cccc(OC2CCN(S(=O)(=O)N(C)C)CC2)c1)C1CCOC1 (stereo unspecified)	-17.2%
O=C(Cn1cnc2c(cnn2-c2ccccc2)c1=O)NCc1ccccc1	5.27%
COc1ccc(C(CC(=O)N2CCN(c3ccccc3)CC2)c2c(O)cc(OC)cc2OC)cc1 (stereo unspecified)	29.6%
COc1ccc(SCc2cc(=O)c3ccc(C)c(C)c3[nH]2)cc1	7.95%
COc1ccc(CNS(=O)(=O)c2cc3c4c(c2)CCN4C(=O)CC3)cc1	-7.89% and -23.2%
C=C1c2cc(CC)ccc2NC(=O)N1c1ccc(C)cc1	-37.2% (active)
COc1ccc(C(CCNCc2ccccc2F)c2ccc(F)cc2)cc1 (stereo unspecified)	-7.29%
Cn1nnnc1Sc1ncnc2scc(-c3ccccc3[N+](=O)[O-])c12	-0.145%
Cc1ccccc1CN1CCC(CNC(=O)c2c(C)oc3ncnc(N4CCCCC4)c23)CC1	-6.32%
O=C(O)C1CCCN1S(=O)(=O)c1ccc(Br)cc1 (stereo unspecified)	-19.4%
Cn1nc(C(F)(F)F)c(-c2ccc(F)cc2)c1NC(=O)CSCC(=O)O	8.45%
Cc1ccc(NS(=O)(=O)c2ccc3c(c2)n(C)c(=O)c(=O)n3C)c(C)c1	3.25%
CCn1cc(C(=O)NCc2ccc3c(c2)OCO3)c2cc(OC)c(OC)cc2c1=O	-40.7% (active)
C=Cc1ccc(Cn2c(C(=O)OC)cc3sc(C)cc32)cc1	21.5%
C/C(N)=C(/C#N)C(=O)COC(=O)C1=NN(c2ccccc2)C(=O)CC1	-6.72%
Cn1c(=O)c(C(=O)O)nn(-c2ccccc2)c1=O	-4.78%
COC(=O)c1scc(-c2ccc(C)cc2)c1S(=O)(=O)Nc1cc(Cl)c(OC)cc1OC	10.2%
CCc1ccc(N(CC)C(=O)CCn2cnc3onc(-c4ccc(F)cc4)c3c2=O)cc1	-6.1%
CC(C)(C)C(=O)/C(C#N)=C/c1ccc(O)cc1	-33.6% (active)

SMILES	activity change, negative = inhibition
COc1cc2[nH]c(=O)n(Cc3ccc(C(=O)NC4CCN(Cc5ccccc5)CC4)cc3)c(=O)c2cc1OC	8.55%
CCCCCOC(=O)NCCOC(=O)Nc1ccc(C(=O)OCC)cc1	-34.7% (active)
COc1ccc(NC(=O)c2ccco2)cc1NC(=O)c1ccc(C#N)cc1F	-1.13% and -9.12%
COc1ccc(-c2nc(Cn3c(=O)cc(C)c4c(C)nn(-c5ccccc5)c43)c(C)o2)cc1OC	0.18%
CCN(c1ncnc2c1cnn2-c1ccc(C)cc1)C1CCCCC1	13.5%
Cc1ccc(Cl)cc1N(C)C(=O)Cn1nc(Cc2cccnc2)c2ccccc2c1=O	10.4%
COc1cc(NC(=O)Cn2nc(-c3ccc(C)c(C)c3)ccc2=O)cc(OC)c1	-2.73%
CCS(=O)(=O)N1CCc2cc(C(=O)NCc3ccc(C)cc3)ccc21	-4.2%
CC1=Nc2cc(C(=O)N3CCC(C)CC3)ccc2Sc2ccc(Cl)cc21	5.84%
Cc1ccc(-c2nnc(Nc3ccc(OCC(N)=O)cc3)c3ccccc23)cc1S(=O)(=O)NCC1CCCO1 (stereo unspecified)	-11.9%
O=C(COC(=O)c1ccco1)NCc1ccc(Cl)cc1	-43.8% (active)
O=C(CSc1nc2nccnc2c(=O)n1CCc1c[nH]c2ccccc12)Nc1ccccc1F	-39.8% (active)
CC(C)C(=O)Nc1cccc(C(=O)Nc2ccc3c(c2)OCO3)c1	-43.1% (active)
COC(=O)C1=CN(Cc2ccc(OC)cc2)C=C(C(=O)OC)C1c1ccc(O)c(OC)c1	11.1%
CC(NC(=O)CCc1cn(Cc2ccccc2Cl)c2ccccc12)c1ccccc1 (stereo unspecified)	-6.68%
CCCCN(CC)CCCNC(=O)c1nn(C)c2c1CS(=O)(=O)c1ccccc1-2	4.54%
CC(=O)N1CCCc2cc(S(=O)(=O)N3CCC(C(=O)NCc4ccc(F)cc4)CC3)ccc21	-2.54%
CCOc1ccc(NC(=O)C(C)N2C(=O)c3ccccc3C2=O)cc1 (stereo unspecified)	-42.7% (active)
COc1ccc(Cl)cc1C(=O)NCc1cn(C)nc1C	-31.1% (active)
COc1cccc2[nH]c(C(=O)NCCc3ccccc3)cc12	-6.46%
CCOC(=O)N1CCc2c(sc(NCc3cccc(F)c3)c2C(=O)Nc2ccccc2OCC)C1	-17.6%
O=C(CCC1CCCC1)N=C1SC2CS(=O)(=O)CC2N1Cc1ccccc1 (stereo unspecified)	-43% (active)

SMILES	activity change, negative = inhibition
CC(Nc1nc(N2CCN(CCO)CC2)nc2ccccc12)c1ccccc1 (stereo unspecified)	2.98%
CCn1c(=O)c2cc(C(=O)NCCc3ccc(Cl)cc3)sc2c2ccccc21	3.78%
CC(C)Cn1c(=O)c2ccccc2n2c(CCC(=O)N3CCN(c4cccc(Cl)c4)CC3)nnc12	-9.12%
COc1ccc(F)cc1S(=O)(=O)N1CCCCC1	1.35%
Cc1ccccc1CNC(=O)Cn1c(C)c2cnn(-c3ccccc3)c(=O)c2c1C	-7.63%
N/C(=N\OC(=O)CCc1ccccc1)c1ccc(Cl)cc1	-6.68%
Cc1ccc(Nc2c(-c3ccc(N(C)C)cc3)nc3nc[nH]n23)cc1	1.41%
CCOc1ccc(NC(=O)c2cc(S(=O)(=O)N3CCCC3)c[nH]2)cc1	-12.2%
COc1ccc(S(=O)(=O)NC(C)C(=O)N2CCCCCC2)cc1 (stereo unspecified)	6.5%
CCOc1ccccc1C1CC(c2ccc(Cl)cc2)Nc2nc(N)nn21 (stereo unspecified)	13.6%
Fc1ccc2[nH]c3c(N4CCN(Cc5ccc6c(c5)OCO6)CC4)ncnc3c2c1	-7.57%
Cc1ccccc1NC(=O)Cc1nc(COC(=O)c2ccc(C(F)(F)F)cc2)cs1	-34.6% (active)
NS(=O)(=O)c1ccc(CNC(=O)c2cnccn2)cc1	9.99%
Cc1ccc(-n2nnnc2CNC(=O)c2ccccc2C)cc1C	-3.19%
Cc1cccc(N2CCN(C3=C(c4ccccc4)C(=O)c4ccccc43)CC2)c1C	18%
CN(Cc1ccccc1)C(=O)c1ccc(COc2ccccc2)cc1	-60.8% (active)
CCCn1c2ccccc2c2cnn(CC(=O)NCC3CCN(Cc4ccc(C)cc4)CC3)c(=O)c21	-18.2%
Cc1nnc(C)n1-c1ccc(C(=O)Nc2cccc(Br)c2)cc1	-6.55%
CCc1ccc(NC(=O)c2cc3c(=O)n(Cc4cccnc4)ccc3nc2C)cc1	-4.72%
CCc1ccc(C2CC(=O)c3c([nH]c(C(=O)OCc4ccc(C)cc4)c3C)C2)cc1 (stereo unspecified)	-10.1%
